# Data from ChEMBL document CHEMBL3988442, “University of Dundee, Small-Polar-MMV Screening Library” (2021).
# Screen size: about 66,000 compounds; about 960 (1.5%) showed an effect of 50% or more. The list comes from a sample in which strong results are over-represented; it also holds similar structures and randomly drawn compounds.
# Tested on: Trypanosoma brucei
# Assay: Trypanosoma brucei 72 hour study
# Format: functional, organism-based
# Parameters: scale not given: in the data most compounds retested in dose-response had high values
compound,measurement,setting,value
CC(C)c1nc(C2CCCN2Cc2nnc(C3CCC3)o2)no1 (stereo not drawn),Percent Effect,10 µM,-24.2%
CN(C)CC(=O)N1CCCC1c1cncc(Oc2ccc(F)cc2)n1 (stereo not drawn),Percent Effect,"30.3 µM, […]",-19.56%
COc1c(C2CCCN2C(=O)c2ccc(C#N)c(C)n2)c(C)nn1C (stereo not drawn),Percent Effect,10 µM,-24.86%
same,Percent Effect,"30.3 µM, […]",0.3708%
Cc1ccccc1Cc1nc(CSc2nnc(N)n2C)no1,Percent Effect,"30.3 µM, […]",30.54%
Cc1ccccc1Cc1nc(CSc2nnc(N)n2C2CC2)no1,Percent Effect,"30.3 µM, […]",69.45%
CCc1nc(CSc2nnc(N)n2C2CC2)no1,Percent Effect,"30.3 µM, […]",-10.47%
O=C1NCCN1C1CCN(CCOc2ccccc2F)CC1,Percent Effect,10 µM,-33.22%
Cc1ccc(CN2C[C@@H]3CCCO[C@@H]3[C@H](N(C)Cc3ccco3)C2)o1.O=C(O)C(F)(F)F.O=C(O)C(F)(F)F,Percent Effect,"30 µM, 30.03 µM",25.08%
CCCN1CCCn2c(nc(CNC(=O)c3cnoc3C)cc2=O)C1.O=C(O)C(F)(F)F,Percent Effect,"30 µM, 30.03 µM",19.21%
Nc1ncc(CN2CCC(O)(c3ccccc3F)CC2)cn1,Percent Effect,"30.3 µM, […]",-5.013%
CCCn1cc(-c2cc(-c3ccoc3)c(C#N)c(N)n2)c(C)n1,Percent Effect,"30 µM, 30.03 µM",-1.944%
O=S(=O)(CCNCc1cc(O)c2cc(F)ccc2n1)N1CCCC1,Percent Effect,"30 µM, 30.03 µM",71.96%
Cc1ccc(-c2nnc(CN3CC(n4cc(C)cn4)C3)o2)cc1,Percent Effect,"30 µM, 30.03 µM",-4.601%
Cc1n[nH]c(C)c1CCC(=O)N1CCC(O)(CN2CCOCC2)C1 (stereo not drawn),Percent Effect,"30.3 µM, […]",-4.476%
Cl.O=C(CCN1CCCC1)Nc1c2c(cc3c1CCC3)CCC2,Percent Effect,"30 µM, 30.03 µM",0.04304%
Cc1ccc(-c2ccc(C3CNCCO3)nc2)cc1.Cl (stereo not drawn),Percent Effect,"30.3 µM, […]",88.62%
COc1cccc(-c2noc(C3CCN(Cc4ccccc4C)C3)n2)c1.Cl (stereo not drawn),Percent Effect,"30.3 µM, […]",-12.24%
CC(=O)Nc1cc(CCC2CCN(C(=O)c3ccccn3)CC2)ccn1,Percent Effect,"30.3 µM, […]",-19.84%
O=C(O)C(F)(F)F.c1ccc2c(c1)N(CC1CCOC1)CC21CCN(c2cnccn2)CC1 (stereo not drawn),Percent Effect,"30.3 µM, […]",99.95%
CC(C)n1nc(CN2CCCCC2)c2c1CN(C(=O)c1ccno1)C2.O=C(O)C(F)(F)F,Percent Effect,"30.3 µM, […]",-65.47%
Cc1nn(C)c(C)c1CC(=O)N1CCCN(c2cccnn2)CC1,Percent Effect,"30.3 µM, […]",-5.706%
Cc1cc(C(F)(F)F)nn1CC(C)C(=O)Nc1cccnc1 (stereo not drawn),Percent Effect,"30.3 µM, […]",-4.531%
Cc1ccc(CN(CCCn2ccnc2)Cc2cnc(N(C)C)nc2)s1.O=C(O)CC(O)(CC(=O)O)C(=O)O,Percent Effect,"30.3 µM, […]",-19.58%
CN(C)C[C@@H]1CCC[C@@H]2CN(c3ncccn3)C[C@@H]21.O=C(O)C(F)(F)F,Percent Effect,"30.3 µM, […]",-12.16%
CCc1c(C)nn2c(O)cc(C3CCN(C(=O)c4cnn(C)c4)C3)nc12 (stereo not drawn),Percent Effect,"30.3 µM, […]",-13.28%
COc1ccc(C2Nc3cc(Cl)ccc3C3=NCCN32)cc1O (stereo not drawn),Percent Effect,"30.3 µM, […]",12.75%
COCCN1CCC(CNC(=O)Nc2ccc(SC(F)(F)F)cc2)C1 (stereo not drawn),Percent Effect,"30.3 µM, […]",90.18%
O=C(Nc1cnccn1)[C@@H]1COC[C@H]2CN(C3CCC3)C[C@H]21.O=C(O)C(F)(F)F,Percent Effect,"30 µM, 30.03 µM",-9.316%
CC(C)C(=O)N1CC[C@H]2N(C)CC[C@@]2(C(=O)Nc2cccnc2)CC1.O=C(O)C(F)(F)F.O=C(O)C(F)(F)F,Percent Effect,"30.3 µM, […]",-93.75%
CN(C)C(=O)[C@H]1C[C@H]2OCC[C@H]2N(Cc2ccc3ccccc3n2)C1.O=C(O)C(F)(F)F.O=C(O)C(F)(F)F,Percent Effect,"30.3 µM, […]",-111.9%
CC(C)N1CCC(c2n[nH]cc2-c2ccnc(N)c2)C1 (stereo not drawn),Percent Effect,"30.3 µM, […]",2.3%
CC(C)C1CN(c2cccc(C#N)n2)CCCN1CC1CC1 (stereo not drawn),Percent Effect,"30.3 µM, […]",-2.966%
COc1ccc(CN2CCn3c(C(=O)N(C)C)cnc3C2)cc1.O=C(O)C(F)(F)F,Percent Effect,"30.3 µM, […]",-109.7%
CCn1c(CN2CCC(O)(c3ccc4c(c3)OCO4)CC2)cnc1SC.O=C(O)CC(O)(CC(=O)O)C(=O)O,Percent Effect,"30.3 µM, […]",-5.268%
Cc1noc([C@@]23CCO[C@@H]2CCN(Cc2scnc2C)C3)n1.O=C(O)C(F)(F)F,Percent Effect,"30.3 µM, […]",7.313%
Cc1nc(CN2CCCC(CCc3ccccc3C(F)(F)F)C2)no1 (stereo not drawn),Percent Effect,"30.3 µM, […]",87.44%
CNc1ncc2c(n1)CN(C1CCCC1)C2=O,Percent Effect,"30.3 µM, […]",-26.22%
CCN(CC)Cc1cc(=O)n2c(n1)CN(C(=O)c1ccc[nH]1)CCC2,Percent Effect,"30.3 µM, […]",11.69%
O=C(O)C(F)(F)F.O=C(c1cscn1)N1CCC2(CN(Cc3ccsc3)C2)C1,Percent Effect,"30 µM, 30.03 µM",-41.53%
CC1=C(C#N)C(=O)NC(=O)/C1=C\c1c(C)nn(-c2ccccc2)c1O,Percent Effect,"30.3 µM, […]",8.75%
Cl.OC1CCN(c2cncc(CCC3CCCN3)n2)CC1 (stereo not drawn),Percent Effect,"30.3 µM, […]",-6.285%
Cc1ccsc1CN(Cc1cccnc1)C1CC(C)(C)NC(C)(C)C1.O=C(O)CC(O)(CC(=O)O)C(=O)O,Percent Effect,"30.3 µM, […]",61.32%
Cc1nc(CCNC(=O)C(N)c2c(C)n[nH]c2C)sc1C (stereo not drawn),Percent Effect,"30.3 µM, […]",-1.575%
CO[C@H]1CCN(c2nnc(C)s2)C[C@@H]1Cc1cccc(C)c1.O=C(O)C(F)(F)F,Percent Effect,"30.3 µM, […]",100.1%
COc1cccc(C(=O)N2C[C@H]3CC[C@@H]2CN(Cc2cscn2)C3)c1,Percent Effect,"30 µM, 30.03 µM",-1.998%
Cc1occc1C(=O)NCC(=O)N(C)CCCOc1ccccc1,Percent Effect,"30 µM, 30.03 µM",-44.45%
Cc1ccc(S(=O)(=O)N2CCC(S(=O)(=O)c3nncn3C)CC2)cc1C,Percent Effect,"30 µM, 30.03 µM",-15.11%
Cc1ccsc1C(=O)NCc1ccnc(C2CCCOC2)n1 (stereo not drawn),Percent Effect,"30.3 µM, […]",54.51%
CN(C)CC1(O)CCN(C(=O)Cc2ccc(Cl)c(Cl)c2)C1 (stereo not drawn),Percent Effect,"30 µM, 30.03 µM",-2.195%
Cc1ccc(N2CCCC(c3[nH]ncc3Cc3ccccc3)C2)nn1 (stereo not drawn),Percent Effect,"30 µM, 30.03 µM",42.86%
COc1ccc(C[C@H]2CN(Cc3ccoc3)CC[C@@H]2OC)cc1.O=C(O)C(F)(F)F,Percent Effect,"30.3 µM, […]",-8.959%
Cl.O=S(=O)(N1CCCC1)N1C[C@@H](c2cccc(F)c2)[C@@H]2NCCCCC[C@H]21,Percent Effect,"30.3 µM, […]",-12.23%
CCn1ncc(-c2cc(C(F)(F)F)nc(N3CCC(N)CC3)n2)c1C,Percent Effect,"30.3 µM, […]",100.2%
Cl.O=C1CC2(CCCNC2)C(=O)N1Cc1ccc(Cl)cc1 (stereo not drawn),Percent Effect,"30.3 µM, […]",7.931%
COc1ccc(OC)c([C@@H]2N[C@H](c3nccs3)Cc3ccsc32)c1,Percent Effect,"30.3 µM, […]",15.15%
COc1cc(CNC(C)c2ccc(F)c(F)c2)cc2c1OCCO2.O=C(O)C(=O)O (stereo not drawn),Percent Effect,"30.3 µM, […]",100.7%
CNC(=O)COC1COC2(CCN(Cc3cccnc3OC)CC2)C1.O=C(O)C(F)(F)F (stereo not drawn),Percent Effect,"30.3 µM, […]",-30.72%
O=C(O)C(F)(F)F.O=C([C@@H]1CCO[C@@H]2CCN(CC3CCOCC3)C[C@H]21)N1CCCO1,Percent Effect,"30 µM, 30.03 µM",-11.19%
O=C(O)C(F)(F)F.O=C1CC2(CNCCN(C(=O)Nc3ccccc3)C2)CN1 (stereo not drawn),Percent Effect,"30.3 µM, […]",-24.96%
CCN1CCN2CCCN(S(=O)(=O)c3cccc(F)c3)C2C1=O (stereo not drawn),Percent Effect,"30.3 µM, […]",65.65%
COc1cccc(CNC2CCCOc3cc(C)ccc32)n1 (stereo not drawn),Percent Effect,"30 µM, 30.03 µM",-17.07%
O=C(NCc1ccc2c(c1)OCO2)c1ccc(N2CCCCCC2)nc1,Percent Effect,"30 µM, 30.03 µM",-3.476%
CC(C)c1ccc(C(CN)N2CCc3sccc3C2)cc1 (stereo not drawn),Percent Effect,"30.3 µM, […]",99.87%
CS(=O)(=O)c1ccc(-c2cnc(C3CCCN3)cn2)cc1.Cl (stereo not drawn),Percent Effect,"30.3 µM, […]",-27.05%
COCc1cc(CNC(=O)c2cc(NC(C)=O)ccc2Cl)n[nH]1,Percent Effect,"30 µM, 30.03 µM",-15.93%
Cc1ccc(N2CCc3c(CN(C)Cc4ccco4)cncc3C2)nn1.Cl.Cl,Percent Effect,"30.3 µM, […]",-4.486%
CCN1CCCC(O)(c2nc(C)c(CCOc3ccc(F)cc3)s2)CC1 (stereo not drawn),Percent Effect,"30.3 µM, […]",-11.99%
COCCn1cc(NC(=O)NCC(c2cccc(F)c2)N(C)C)cn1 (stereo not drawn),Percent Effect,"30.3 µM, […]",9.218%
CO[C@H]1CCN(c2ccc(C)nn2)[C@H]1Cc1cnn(C)c1,Percent Effect,"30 µM, 30.03 µM",12.56%
CCc1cc(CN2CCCCC2c2ccc(F)cc2)on1 (stereo not drawn),Percent Effect,"30.3 µM, […]",-64.98%
CS(=O)(=O)N1CC2(CCN(C(=O)c3ccncc3)CC2)c2ccccc21.O=C(O)C(F)(F)F,Percent Effect,"30.3 µM, […]",-14.55%
Cc1nnc([C@@]23CCO[C@@H]2CCN(S(=O)(=O)c2ccccc2)C3)o1,Percent Effect,"30.3 µM, […]",-46.55%
O=C(C1CCOCC1)N1CCc2ncc(CN3CCOCC3)n2CC1.O=C(O)C(F)(F)F,Percent Effect,"30.3 µM, […]",-405.3%
CC1c2ncc(Cn3cccn3)n2CCN1Cc1ccc(F)cc1.O=C(O)C(F)(F)F (stereo not drawn),Percent Effect,"30.3 µM, […]",6.386%
O=C(NCC1CCOCC1)[C@H]1C[C@@H]2CCN(c3nncs3)C[C@@H]2O1.O=C(O)C(F)(F)F,Percent Effect,"30.3 µM, […]",-23.29%
CCCN1CCCC(O)(c2nc(C)c(COc3ccccc3)s2)CC1 (stereo not drawn),Percent Effect,"30.3 µM, […]",37.82%
CCOc1ncccc1CNC(=O)Nc1ccc(N(C)C)nc1,Percent Effect,"30.3 µM, […]",-10.18%
Cc1ccc(N2CC[C@H](OCC3CC3)[C@@H]2Cc2cnn(C)c2)nn1,Percent Effect,"30 µM, 30.03 µM",51.55%
Fc1ccccc1CN(CCCn1ccnc1)CC1CCOC1.O=C(O)CC(O)(CC(=O)O)C(=O)O (stereo not drawn),Percent Effect,"30.3 µM, […]",-0.3397%
Cc1cc(CCC(=O)O)nc(C2CCCN2c2ccnc(C)n2)n1 (stereo not drawn),Percent Effect,"30.3 µM, […]",3.845%
Cl.Cl.c1cn(-c2cnc(C3CCNCC3)cn2)cn1,Percent Effect,"30.3 µM, […]",-23.68%
CC(C)(C)c1ccc(OCC(N)=O)c(CN2C[C@H]3C[C@H](O)C[C@H]3C2)c1,Percent Effect,"30.3 µM, […]",-10.55%
COc1ccc(C(=O)N2C[C@@H](NC(=O)N(C)C)[C@H](C(C)C)C2)c(OC)n1,Percent Effect,"30 µM, 30.03 µM",-11.49%
Cc1cc(CN(C)C2CCCN(Cc3noc(C)n3)C2)no1 (stereo not drawn),Percent Effect,"30.3 µM, […]",-25.02%
CN(Cc1cscn1)C1CCCN(Cc2noc(C3CC3)n2)C1 (stereo not drawn),Percent Effect,"30 µM, 30.03 µM",-28.03%
Cc1nc(CN(C)C2CCN(Cc3nc4ccccc4n3C)C2)no1 (stereo not drawn),Percent Effect,10 µM,-9.408%
same,Percent Effect,"30.3 µM, […]",44.6%
Cc1nc(CN(C)C2CCN(Cc3ccc4ccccc4n3)C2)no1 (stereo not drawn),Percent Effect,"30.3 µM, […]",99.64%
Cc1nc(CN(C)C2CCN(Cc3nc4ccccc4s3)C2)no1 (stereo not drawn),Percent Effect,"30 µM, 30.03 µM",13.35%
Cc1nc(CN2CCCC(N(C)Cc3cscn3)C2)no1 (stereo not drawn),Percent Effect,"30 µM, 30.03 µM",106.7%
Cc1occc1C(=O)N1C[C@@H]2OCCN(c3ncccn3)[C@@H]2C1.O=C(O)C(F)(F)F,Percent Effect,"30.3 µM, […]",-9.285%
Cc1nc(CCN)cc(N2CCC(O)(c3ccccc3)C2)n1 (stereo not drawn),Percent Effect,"30 µM, 30.03 µM",-28.3%
